This note sets out measurements from PubChem BioAssay (NCI).

Common to all, as to assay: NCI-60 one-dose screen, 48 h (100 = growth as untreated, 0 = no growth, -100 = all killed)
Holding throughout (conditions): 10 µM

The subject of assay [1] is NCI-H23 lung.
In assay [2] the test system is NCI-H226 lung.
Assay [3] has as its system NCI-H322M lung.
Assay [4] concerns HOP-62 NSCLC.
The subject of assay [5] is NCI-H460 lung.
For assay [6], the system named is NCI-H522 lung.
Assay [7] concerns A549/ATCC NSCLC.
Assay [8] deals with 786-0 renal.
Assay [9] concerns COLO 205 colon.
Assay [10] concerns DU-145 prostate.

Molecules are shown by their SMILES. This is part of a sample that, as a whole, favours compounds with a hit. Of some 83,000 tested, about 20% had one in any assay.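 How to read the values: 0–100, growth inhibition (40 = 60% inhibited); 0, no net growth; -100 to 0, cell death (-40 = 40% of starting cells died; -100 = all dead).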 Unmarked numbers belong to inactive results. Activity calls are given as the source filed them. The calls were made as follows: active = growth percent below 10; inactive = the rest.

For the molecule `CCC(=O)N1C/C(=C/c2ccc(Br)cc2)C(=O)/C(=C/c2ccc(Br)cc2)C1`, the growth in assay [1] was -46.2% (active); in assay [2] it was -62.8% (active); in [3] it was -27.2% (active); in [4], -67.4% (active); in [5], -46.8% (active); in assay [6], -79.6% (active). Besides, the growth in assay [7] was -27.2% (active); in assay [8], -77.3% (active); in assay [9], -93.1% (active); in assay [10], -65.4% (active).
On to `COc1ccc(-c2nc3ncccn3c2-c2nnc(-c3ccc(F)cc3)o2)cc1`, for which the growth in assay [1] is 98.2%; in assay [2], 96.7%; in assay [3], 101%; in assay [4], 106%; in [5], 101%; in [6] it was 106%. In addition, the growth in assay [7] is 104%; in assay [8], 101%; in assay [9], 113%; in assay [10], 106%.
On to `COc1ccc(-c2cc(-c3cccc(NS(C)(=O)=O)c3)nc(N)c2C#N)cc1`, for which the growth in [1] is 37.7%; in [2] it was 62.8%; in assay [3], 44.4%; in assay [4], 52.3%; in assay [5], 4.64% (active); in [6] it was -4.96% (active). Moreover, the growth in assay [7] was 33.6%; in [8], 42.9%; in assay [9] it was -27% (active); in assay [10], 5.82% (active).
Take `CC1CN(Cc2ccccc2)C(=O)NC1=O` (stereo not drawn): the growth in [1] was 110%; in assay [2], 106%; in assay [3], 122%; in assay [4], 105%; in [5], 109%; in [6], 91.8%. Further, the figures for the growth in [7], in assay [8] and in assay [9] were 103%, 112% and 108%, respectively.
Take `COc1cc2c(cc1OCCCN1CCN(c3ncnc4ccccc34)CC1)N=CC1CCCN1C2=O` (stereo not drawn): the growth in assay [1] was -8.7% (active); in assay [2], -50.1% (active); in [3] it was -3.85% (active); in [4] it was 4.07% (active); in assay [5], 8.4% (active); in assay [6], -37.7% (active). For the same molecule, the growth was -2.44% (active) in assay [7], 7.51% (active) in [8] and -42% (active) in [9].
`CCOC(=O)C1(CC(C)C)CCOC1=O` (stereo not drawn): the growth was 102% in assay [1]; 106% in assay [2]; 104% in [3]; 109% in [4]; 103% in assay [5]; 100% in [6]. For the same molecule, the growth in [7] is 94.8%; in [8] it was 107%; in assay [9] it was 115%; in [10], 105%.
Regarding `CC12O[C@H](C[C@@H](O)[C@H]1O)n1c3ccccc3c3c4c(c5c6ccccc6n2c5c31)C(=O)N(CCCN)C4=O`, the growth in [1] was 28.9%; in [2], 27.4%; in [3], 56.3%; in assay [4], 25.3%; in assay [5] it was 10.4%; in assay [6], -2.33% (active). The growth in assay [7] was 31.5%; in assay [8] it was 53.9%; in [9], 12.9%; in assay [10] it was 60.8%.
On to `O=C1NC(=O)c2ncccc21`, for which the growth was 101% in [1]; 96.3% in assay [2]; 106% in assay [3]; 109% in assay [4]; 111% in [5]; 171% in assay [6]. The growth was 98.8% in assay [7], 102% in assay [8], 114% in assay [9] and 113% in [10].
In the case of `O=C(NC(Cc1ccc(O)cc1)C(=O)N=Nc1c(O)[nH]c2ccccc12)c1ccccc1` (stereo not drawn), the growth in assay [1] was 95%; in assay [2], 100%; in [3], 102%; in [4], 93.3%; in [5] it was 107%; in assay [6] it was 97.1%. In addition, the growth in assay [7] is 99.5%; in [8], 98.9%; in assay [9], 109%; in [10] it was 108%.
Turning to `Clc1ccc(Sc2nc(NC3CC3)nc(Sc3ccc(Cl)cc3)n2)cc1`, the growth in [1] is 81%; in assay [2], 83.4%; in [3] it was 86.7%; in [4], 102%; in [5], 89.3%; in [6], 59.1%. Further, the growth in [7] was 80.9%; in assay [8], 87.5%; in [9], 74%; in assay [10] it was 92.8%.
In the case of `CC(=O)c1nc2ccccc2n1CCNC(N)=O`, the growth was 82.1% in assay [1]; 100% in assay [2]; 95% in assay [3]; 70.3% in [4]; 55.2% in assay [5]; 61.8% in [6]. The growth in [7] is 62.3%; in assay [8], 95.1%; in assay [9] it was 69.7%; in [10], 93.2%.
In the case of `CC(=O)c1nc2ccccc2n1CCN1CCN(C)CC1`, the growth in assay [1] was 46.2%; in assay [2], 90.9%; in assay [3], 31.9%; in [4], 41%; in [5], 13.1%; in [6], 0.166% (active). Also, the growth was 31.2% in assay [7], 78.6% in [8], 2.73% (active) in [9] and -3.03% (active) in [10].
With `COc1ccccc1/C=C/C(=O)c1ccccc1`, the growth in assay [1] is 84.7%; in assay [2], 85%; in [3], 91.9%; in [4] it was 88.3%; in [5] it was 90%; in assay [6], 62.7%. Moreover, the growth is 67% in assay [7], 98.4% in assay [8], 84.8% in [9] and 87.6% in assay [10].
`COc1ccc(-c2nc(-c3nc4ccc(OC)cc4[nH]3)cc3c2[nH]c2ccccc23)cc1`: the growth in [1] was 55%; in [2] it was 65.3%; in assay [3], 48.2%; in assay [4], 53.9%; in assay [5], 2.46% (active); in [6], 45.2%. In addition, the growth in [7] is 12.9%; in [8] it was 37.4%; in assay [9], 31.3%; in assay [10], 19.9%.
